From PubChem BioAssay AID1529 (NMMLSC, 2009)
The campaign covered roughly 290,000 compounds. About 4,200 (1.4%) were called active.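 How the source made its calls: active means binding response more than 3 SD above or below the average of its plate-row segment, actives on both sides; inconclusive means wells at one plate position flagged as instrument error; inactive means the rest.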 What follows is part of a selection rich in actives, with near analogues and random picks from the rest.

Target: Mitogen-activated protein kinase kinase kinase 3 (Homo sapiens) (UniProt Q99759)
Assay: compounds raising or lowering MEK5 association with MEKK3 PB1 – biochemical, wildtype MEKK3, multiplex bead flow cytometry, Alexa488-MEK5, primary screen (AID 1529);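 further: Alexa488 bead fluorescence after subtracting the streptavidin-only scavenger bead signal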
Settings: bead-based flow cytometry, Alexa488-MEK5 binding to MEKK3; at 10 µM; actives lie on both sides; 0 = blocked by unlabeled MEK5, 100 = vehicle

Chain of Mitogen-activated protein kinase kinase kinase 3 (Homo sapiens) (Q99759 whole entry, looked up): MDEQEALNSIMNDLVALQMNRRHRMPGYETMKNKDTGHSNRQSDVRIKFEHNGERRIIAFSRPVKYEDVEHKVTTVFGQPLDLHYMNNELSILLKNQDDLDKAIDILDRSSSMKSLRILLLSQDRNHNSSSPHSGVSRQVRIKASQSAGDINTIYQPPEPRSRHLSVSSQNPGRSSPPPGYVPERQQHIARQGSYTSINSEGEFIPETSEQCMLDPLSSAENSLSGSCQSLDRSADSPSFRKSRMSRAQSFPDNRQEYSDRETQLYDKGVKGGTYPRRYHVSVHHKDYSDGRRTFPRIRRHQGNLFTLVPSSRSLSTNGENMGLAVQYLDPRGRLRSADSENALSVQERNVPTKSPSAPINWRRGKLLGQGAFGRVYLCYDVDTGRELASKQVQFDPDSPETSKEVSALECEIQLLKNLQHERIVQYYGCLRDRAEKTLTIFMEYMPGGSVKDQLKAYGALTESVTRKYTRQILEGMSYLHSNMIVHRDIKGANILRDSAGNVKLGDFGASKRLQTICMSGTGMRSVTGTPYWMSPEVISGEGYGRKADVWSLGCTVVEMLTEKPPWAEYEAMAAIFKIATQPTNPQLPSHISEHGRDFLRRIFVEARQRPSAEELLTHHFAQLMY

| SMILES | binding response (% of control) |
| --- | --- |
| CC/S(CC1CC1(Cl)Cl)=N\S(=O)(=O)c1ccc(C)cc1 (centres undefined) | 96% (inactive) |
| CCCn1c(C)cc(/C=C(\C#N)C(=O)OCC(=O)Nc2cc(OC)c(OC)c(OC)c2)c1C | 101% (inactive) |
| Cc1ccc(-c2noc(C3CCCN(C(=O)c4cccc(Cl)c4)C3)n2)o1 (centres undefined) | 99% (inactive) |
| Cc1ccc(OC(=O)CCC(=O)Nc2ccc(Br)cc2)cc1 | 94% (inactive) |
| Cc1nc(-c2ccccc2)sc1C1(C)CC(c2cccnc2)=NO1 (centres undefined) | 104% (inactive) |
| Cn1nnc2cc(C(=O)NCCC3=CCCCC3)ccc21 | 99% (inactive) |
| COc1cccc2sc(N(CCCN(C)C)C(=O)C(c3ccccc3)c3ccccc3)nc12 | 111% (inactive) |
| O=C1C=CC(=O)N1c1ccc(N2CCCCC2)cc1 | 49% [inhibitor] (active) |
| Cc1cc(OCCOc2cccc3cccnc23)c(C)cc1Cl | 101% (inactive) |
| c1ccc(-n2nnnc2-c2cccnc2)cc1 | 108% (inactive) |
| Cc1csc(NC(=O)CSc2nnc(-c3cccnc3)o2)n1 | 99% (inactive) |
| CCOc1ccccc1NC(=O)COc1ccc(S(=O)(=O)N2CCCC2)cc1 | 98% (inactive) |
| Cc1cccc(/C=N/NC(=O)CNc2cccc3ccccc23)n1 | 144% (active) |
| CCOC(=O)/C=c1\s/c(=C\c2ccc(C#N)cc2)c(=O)n1CC(=O)Nc1cccc(C)c1C | 102% (inactive) |
| O=C(CSc1nccc(=O)[nH]1)Nc1ccc(N2CCOCC2)c(Cl)c1 | 99% (inactive) |
| COc1ccc(/C=N/Nc2nc(-c3ccc(C)cc3)c(C#N)c(=O)[nH]2)cc1 | 104% (inactive) |
| Cc1cc(N2CCOCC2)nc2ccc(NC(=S)N3CCN(Cc4ccccc4)CC3)cc12 | 92% (inactive) |
| COc1ccc(CC(=O)Nc2ccc(C(=O)NC(C)(C)C)cc2)cc1 | 97% (inactive) |
| O=C(N/N=C/c1cccc([N+](=O)[O-])c1)c1ccncc1 | 107% (inactive) |
| O=C(N/N=C/c1ccccc1O)/C(=C/c1ccccc1)CCO | 108% (inactive) |

| SMILES | binding response (% of control) |
| --- | --- |
| CC(C)CC(=O)Nc1ccc(Cc2ccncc2)cc1 | 104% (inactive) |
| CC1(c2ccc3ccccc3c2)NC(=O)NC1=O (centres undefined) | 106% (inactive) |
| Cc1cc(C)cc(NC(=S)NCCCN2CCOCC2)c1 | 117% (inactive) |
| Cc1[nH]c2ccc(S(N)(=O)=O)cc2c1C | 81% [inhibitor] (active) |
| Cc1cccc(OCCNC(=O)CSc2ccc(C(F)(F)F)cc2[N+](=O)[O-])c1 | 133% (active) |
| COc1cccc(N2CCN(c3ccc4nnc(CCC(=O)N5CCN(C)CC5)n4n3)CC2)c1 | 100% (inactive) |
| CCOC(=O)c1cc2c(nc1NC(=S)Nc1ccccc1)CC(C)(CC)OC2 (centres undefined) | 128% (active) |
| CCOC(=O)c1cn[nH]c1NC(=S)Nc1ccccc1 | 93% (inactive) |
| COC(C[C@@H]1O[C@@H]1C(=O)[C@H](C)OCc1ccccc1)OC | 98% (inactive) |
| CCn1c(SCC(=O)NC2=NCCS2)nnc1C(C)NC(=O)c1ccccc1F (centres undefined) | 95% (inactive) |
| O=S(=O)(c1cccc(Cn2nnc(-c3ccc(F)cc3)n2)c1)N1CCOCC1 | 103% (inactive) |
| O=C(c1ccc(CS(=O)(=O)c2ccccc2)o1)N1CCN(c2ccccc2)CC1 | 102% (inactive) |
| O=C(c1ccco1)N1CCN(c2cccc(Cl)c2)CC1 | 2% [inhibitor] (active) |
| Clc1cccc(Cl)c1OCCOCCNCc1ccccc1 | 102% (inactive) |
| CC(C)(C)NC(=O)/C(=C/c1cccnc1)NC(=O)c1ccco1 | 101% (inactive) |
| O=C(Nc1ccc(Cl)cc1)Nc1ccc(C(=O)N2CCOCC2)cc1 | 103% (inactive) |
| Cc1cccn2c(=O)c(/C=C3\SC(=S)N(CC(C)C)C3=O)c(NCCCOC(C)C)nc12 | 66% (inactive) |
| O=c1[nH]c(=S)[nH]c2[nH]c(=S)[nH]c12 | 48% [inhibitor] (active) |
| CCc1nnc(NC(=O)c2sc3nc(C)cc(COC)c3c2N)s1 | 46% [inhibitor] (active) |
| COC(=O)c1ccc(/C=N/NC(=O)C(=O)N2CCCCCC2)cc1 | 101% (inactive) |

| SMILES | binding response (% of control) |
| --- | --- |
| C/C(=N\NC(=O)CNC(=O)C(c1ccccc1)c1ccccc1)c1ccc(C)cc1 | 130% (active) |
| COc1ccc(C(=O)NCc2nnc(SCC(=O)NC3=NCCS3)n2C)cc1 | 71% [inhibitor] (active) |
| Cc1[nH][nH]c(=O)c1C(c1ccc(-c2ccc(Cl)cc2)o1)c1c(C)[nH][nH]c1=O | 95% (inactive) |
| COc1ccc(C#Cc2c(-c3ccc(OC)cc3)oc3ccc(-c4ccc5c(c4)OCO5)cc23)cc1 | 95% (inactive) |
| CCOCCCN(C)C1CCN(C(=O)c2oc3ccccc3c2NC(=O)COc2cccc(C)c2)CC1 | 105% (inactive) |
| CCOC(=O)/C=C/c1ccc(C(F)(F)F)cc1S(=O)(=O)NC(C)(C)C | 100% (inactive) |
| CC1(C)Cc2cccc(OCC(=O)N3CCN(c4ccc([N+](=O)[O-])cc4)CC3)c2O1 | 59% [inhibitor] (active) |
| CCCc1cc(=O)[nH]c(SCC(=O)N2C(C)CCCC2C)n1 (centres undefined) | 107% (inactive) |
| CCOC(=O)N1CCN(C(=O)Cn2cnc3ccccc3c2=O)CC1 | 99% (inactive) |
| CC(C)C(C)NC(=O)COc1ncnc2ccccc12 (centres undefined) | 106% (inactive) |
| CCOc1ccc(CN2CCNC(=O)C2CC(=O)NCCCC2CCCC2)cc1 (centres undefined) | 102% (inactive) |
| CCOC(=O)CSc1nnc(CNc2nc(-c3ccccc3)cs2)n1C | 92% (inactive) |
| CC(=O)c1cccc(NC(=S)N2CCN(S(C)(=O)=O)CC2)c1 | 102% (inactive) |
| COc1ccc(NC(=O)COc2ccc(C(=O)c3ccc(F)cc3)cc2)cc1S(N)(=O)=O | 100% (inactive) |
| O=C(COc1ccccc1Cl)Nc1ccc(C(=O)c2ccc(C(=O)O)cc2)cc1 | 104% (inactive) |
| O=C(Nc1ccccc1N1CCN(C(=O)c2ccccc2)CC1)c1ccco1 | 100% (inactive) |
| O=C(NNc1c2ccccc2nc2ccccc12)c1cc2ccccc2cc1O | 69% [inhibitor] (active) |
| Cc1cc(C)nc(NS(=O)(=O)c2ccc(N3C(=O)C4CCCCC4C3=O)cc2)n1 (centres undefined) | 101% (inactive) |
| Cc1ccc(CC2CC(=O)N(c3cc(C)ccc3C)C2=O)cc1 (centres undefined) | 101% (inactive) |
